For some assays here: Potency and affinity values are given separately.
Experiments:
Set-up in all cases: scale not given: direction of the effect not stated beside the values
[1] = target: Protein translocase subunit SecA (Escherichia coli (strain K12)) (UniProt P10408); experiment: Assay to Identify E. coli SecA ATPase Inhibitors; type: functional; settings: 30 µM
[2] = target: T1, Ubiquitin-activating enzyme e1, putative (Leishmania donovani (strain BPK282A1)) (UniProt E9BSI1); experiment: Leishmania donovani Ubiquitin Activating Enzyme (LdE1); type: functional; settings: 30 µM
T1 sequence (whole entry): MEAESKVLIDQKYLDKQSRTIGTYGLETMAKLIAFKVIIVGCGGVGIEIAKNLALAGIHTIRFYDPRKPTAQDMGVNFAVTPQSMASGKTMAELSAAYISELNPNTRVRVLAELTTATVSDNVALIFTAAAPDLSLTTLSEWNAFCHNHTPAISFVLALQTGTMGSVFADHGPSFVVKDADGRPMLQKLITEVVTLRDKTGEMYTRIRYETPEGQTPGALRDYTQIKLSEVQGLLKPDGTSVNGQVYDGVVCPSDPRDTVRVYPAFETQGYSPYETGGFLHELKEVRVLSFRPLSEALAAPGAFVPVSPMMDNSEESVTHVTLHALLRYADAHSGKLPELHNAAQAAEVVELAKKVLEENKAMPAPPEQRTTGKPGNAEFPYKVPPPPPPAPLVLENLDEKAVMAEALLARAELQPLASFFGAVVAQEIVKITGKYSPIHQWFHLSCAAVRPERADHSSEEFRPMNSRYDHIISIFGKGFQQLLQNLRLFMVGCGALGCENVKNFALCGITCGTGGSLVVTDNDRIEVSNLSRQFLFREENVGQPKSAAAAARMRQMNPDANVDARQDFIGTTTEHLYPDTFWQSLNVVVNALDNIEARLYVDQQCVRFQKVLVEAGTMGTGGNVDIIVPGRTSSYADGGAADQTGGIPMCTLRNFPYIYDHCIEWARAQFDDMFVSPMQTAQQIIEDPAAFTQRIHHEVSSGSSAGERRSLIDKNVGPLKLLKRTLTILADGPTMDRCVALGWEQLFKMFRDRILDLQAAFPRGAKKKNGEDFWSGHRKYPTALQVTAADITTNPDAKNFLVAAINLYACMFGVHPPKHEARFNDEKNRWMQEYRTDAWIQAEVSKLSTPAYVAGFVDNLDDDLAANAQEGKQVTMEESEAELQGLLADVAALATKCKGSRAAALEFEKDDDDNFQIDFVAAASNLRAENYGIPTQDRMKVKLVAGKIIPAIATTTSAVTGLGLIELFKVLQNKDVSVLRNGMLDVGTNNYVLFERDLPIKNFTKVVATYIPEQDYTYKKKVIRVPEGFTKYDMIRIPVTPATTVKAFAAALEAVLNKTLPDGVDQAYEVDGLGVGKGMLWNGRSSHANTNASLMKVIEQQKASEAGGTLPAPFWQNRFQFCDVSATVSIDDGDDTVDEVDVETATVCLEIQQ

[3] = target: AMP-activated protein kinase, AMPK (Homo sapiens) (UniProt P54646+O43741+P54619+Q9UGJ0+Q9Y478+Q13131+Q9UGI9); experiment: AMP-dependent Kinase enzyme assay. An in vitro enzyme assay that detects ADP turnover that is directly proportional to AMPK activity. This uses naive AMPK that is activated during the assay with MK-8722; type: functional; settings: 30 µM
[4] = target: Sialic acid-binding Ig-like lectin 9 (Homo sapiens) (UniProt Q9Y336); experiment: Hs-Siglec9 ALPHAscreen SOP 20170721; settings: 10 µM
Sialic acid-binding Ig-like lectin 9 (Homo sapiens), sequence (Q9Y336 whole entry): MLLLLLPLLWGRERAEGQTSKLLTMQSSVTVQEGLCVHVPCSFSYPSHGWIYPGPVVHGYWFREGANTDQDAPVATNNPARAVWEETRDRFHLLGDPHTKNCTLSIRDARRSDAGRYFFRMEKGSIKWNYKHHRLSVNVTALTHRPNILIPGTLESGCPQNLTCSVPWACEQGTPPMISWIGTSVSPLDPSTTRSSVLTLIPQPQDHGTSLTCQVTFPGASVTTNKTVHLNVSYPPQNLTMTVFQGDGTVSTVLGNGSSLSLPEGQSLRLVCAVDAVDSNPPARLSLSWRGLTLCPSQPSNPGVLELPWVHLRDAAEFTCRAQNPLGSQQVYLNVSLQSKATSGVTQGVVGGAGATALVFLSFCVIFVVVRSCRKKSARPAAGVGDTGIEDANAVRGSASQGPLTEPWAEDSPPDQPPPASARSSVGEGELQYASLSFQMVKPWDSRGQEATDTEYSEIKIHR

[5] = tested on: Trypanosoma cruzi; experiment: Trypanosoma cruzi phosphomannomutase and mannose-1-phosphate guanylyltransferase assay; type: functional; settings: 10 µM
[6] = target: T2, Arginase-2, mitochondrial (Homo sapiens) (UniProt P78540); experiment: in vitro enzyme assay to detect the production of urea directly proportional to the activity of Arginase II; type: functional; settings: 33.3 µM; note: in the data most compounds retested in dose-response had high values
T2 sequence (whole entry): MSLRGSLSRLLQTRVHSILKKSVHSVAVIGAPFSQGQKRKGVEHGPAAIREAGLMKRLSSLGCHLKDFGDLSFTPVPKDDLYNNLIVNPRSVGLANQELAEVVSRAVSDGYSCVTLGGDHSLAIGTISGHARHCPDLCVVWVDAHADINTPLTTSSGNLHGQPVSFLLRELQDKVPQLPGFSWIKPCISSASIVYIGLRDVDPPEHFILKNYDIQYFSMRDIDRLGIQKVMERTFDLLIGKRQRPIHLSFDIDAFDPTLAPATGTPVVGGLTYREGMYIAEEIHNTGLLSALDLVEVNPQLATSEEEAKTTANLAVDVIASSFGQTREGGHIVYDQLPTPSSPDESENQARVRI

[7] = target: T3, Proteasome subunit beta (Trypanosoma cruzi) (UniProt O96673); experiment: Trypanosoma cruzi proteasome chymotrypsin-like activity (TcProtChymo) assay.; note: in the data most compounds retested in dose-response had high values; type: functional; settings: 9.37 µM
T3 sequence (whole entry): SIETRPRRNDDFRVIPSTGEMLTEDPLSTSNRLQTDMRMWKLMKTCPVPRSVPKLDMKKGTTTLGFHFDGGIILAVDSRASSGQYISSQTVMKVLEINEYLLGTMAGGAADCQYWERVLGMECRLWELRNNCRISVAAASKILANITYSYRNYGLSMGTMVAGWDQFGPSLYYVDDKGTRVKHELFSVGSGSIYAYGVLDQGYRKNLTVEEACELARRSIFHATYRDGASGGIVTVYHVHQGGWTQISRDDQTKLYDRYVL

[8] = species on record: Homo sapiens; experiment: To identify inhibition of the IFN signalling (Jak-Stat) pathway via expression of an eGFP reporter gene under the control of an IFN-stimulated response element (ISRE) containing MxA promoter.; type: functional; settings: 30 µM
[9] = target: T4, Tyrosyl-tRNA synthetase, putative (Trypanosoma cruzi (strain CL Brener)) (UniProt Q4DSP6); experiment: Trypanosoma cruzi tyrosyl tRNA synthetase (TcYRS) _High Tyrosine SOP; type: functional; settings: 30 µM; note: in the data most compounds retested in dose-response had high values
T4 sequence (whole entry): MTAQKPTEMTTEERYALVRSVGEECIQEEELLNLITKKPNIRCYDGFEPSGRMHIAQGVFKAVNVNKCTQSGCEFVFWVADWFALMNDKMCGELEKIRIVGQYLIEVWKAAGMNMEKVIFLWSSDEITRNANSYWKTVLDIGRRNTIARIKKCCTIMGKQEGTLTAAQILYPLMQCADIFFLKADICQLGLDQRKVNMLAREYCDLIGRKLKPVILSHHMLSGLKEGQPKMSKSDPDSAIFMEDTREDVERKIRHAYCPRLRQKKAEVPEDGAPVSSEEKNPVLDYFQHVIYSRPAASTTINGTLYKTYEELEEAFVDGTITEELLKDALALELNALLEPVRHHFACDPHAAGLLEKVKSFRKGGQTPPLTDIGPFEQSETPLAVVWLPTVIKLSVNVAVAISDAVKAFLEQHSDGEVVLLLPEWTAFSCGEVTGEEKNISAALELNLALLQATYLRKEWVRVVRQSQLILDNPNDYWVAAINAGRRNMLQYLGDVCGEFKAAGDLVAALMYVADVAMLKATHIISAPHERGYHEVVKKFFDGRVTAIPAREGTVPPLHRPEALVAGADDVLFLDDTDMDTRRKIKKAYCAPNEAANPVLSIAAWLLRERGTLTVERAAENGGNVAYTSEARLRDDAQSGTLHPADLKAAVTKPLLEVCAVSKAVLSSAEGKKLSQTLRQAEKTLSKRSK

[10] = target: T4, Tyrosyl-tRNA synthetase, putative (Trypanosoma cruzi (strain CL Brener)); experiment: Trypanosoma cruzi tyrosyl tRNA synthetase (TcYRS) SOP; type: functional; settings: 30 µM
[11] = target: Chromo domain-containing protein 1 (Saccharomyces cerevisiae (strain ATCC 204508 / S288c) (Baker's yeast)) (UniProt P32657); experiment: ScCHD-1 Enzyme Inhibition Assay; type: functional; settings: 30 µM; note: in the data most compounds retested in dose-response had high values
Chromo domain-containing protein 1 (Saccharomyces cerevisiae (strain ATCC 204508 / S288c) (Baker's yeast)), sequence (P32657 whole entry, the tested form may be a part): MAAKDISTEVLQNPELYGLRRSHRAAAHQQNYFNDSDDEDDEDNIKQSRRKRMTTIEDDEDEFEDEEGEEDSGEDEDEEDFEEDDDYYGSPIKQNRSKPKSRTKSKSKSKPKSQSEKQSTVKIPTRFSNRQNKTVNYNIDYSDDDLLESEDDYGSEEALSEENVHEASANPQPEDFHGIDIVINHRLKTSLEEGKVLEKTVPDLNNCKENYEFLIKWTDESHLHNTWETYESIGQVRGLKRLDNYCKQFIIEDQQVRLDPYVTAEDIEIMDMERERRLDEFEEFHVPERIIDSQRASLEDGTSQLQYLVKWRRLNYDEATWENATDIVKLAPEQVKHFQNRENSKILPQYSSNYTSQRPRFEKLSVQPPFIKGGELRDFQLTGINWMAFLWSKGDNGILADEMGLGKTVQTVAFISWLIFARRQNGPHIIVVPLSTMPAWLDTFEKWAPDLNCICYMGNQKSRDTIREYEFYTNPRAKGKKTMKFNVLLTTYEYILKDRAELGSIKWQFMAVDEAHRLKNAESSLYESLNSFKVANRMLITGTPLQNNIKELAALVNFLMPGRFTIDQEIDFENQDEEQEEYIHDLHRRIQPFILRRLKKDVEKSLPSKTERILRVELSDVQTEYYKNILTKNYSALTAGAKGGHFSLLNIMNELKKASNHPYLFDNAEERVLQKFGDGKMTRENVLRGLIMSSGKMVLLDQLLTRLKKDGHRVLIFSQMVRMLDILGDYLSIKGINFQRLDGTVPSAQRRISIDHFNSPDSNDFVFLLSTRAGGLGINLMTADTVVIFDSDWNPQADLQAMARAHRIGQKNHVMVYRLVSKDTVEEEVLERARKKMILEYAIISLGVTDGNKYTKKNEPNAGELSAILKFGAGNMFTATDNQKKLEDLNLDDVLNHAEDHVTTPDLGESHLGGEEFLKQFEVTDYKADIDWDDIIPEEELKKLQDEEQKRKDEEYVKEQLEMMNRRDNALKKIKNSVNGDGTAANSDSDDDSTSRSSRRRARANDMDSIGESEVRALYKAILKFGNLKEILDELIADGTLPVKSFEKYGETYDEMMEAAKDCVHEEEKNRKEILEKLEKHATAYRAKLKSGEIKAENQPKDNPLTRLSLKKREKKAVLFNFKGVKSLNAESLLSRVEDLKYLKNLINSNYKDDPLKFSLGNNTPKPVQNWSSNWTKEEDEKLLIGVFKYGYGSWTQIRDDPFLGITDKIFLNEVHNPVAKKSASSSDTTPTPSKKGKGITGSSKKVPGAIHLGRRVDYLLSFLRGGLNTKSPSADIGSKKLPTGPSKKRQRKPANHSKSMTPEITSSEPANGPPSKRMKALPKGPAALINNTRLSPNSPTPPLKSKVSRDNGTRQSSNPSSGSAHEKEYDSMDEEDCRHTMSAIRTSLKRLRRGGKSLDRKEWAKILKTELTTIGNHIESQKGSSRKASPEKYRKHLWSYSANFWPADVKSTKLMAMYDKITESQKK

Protein translocase subunit SecA (Escherichia coli (strain K12)), sequence (P10408 whole entry): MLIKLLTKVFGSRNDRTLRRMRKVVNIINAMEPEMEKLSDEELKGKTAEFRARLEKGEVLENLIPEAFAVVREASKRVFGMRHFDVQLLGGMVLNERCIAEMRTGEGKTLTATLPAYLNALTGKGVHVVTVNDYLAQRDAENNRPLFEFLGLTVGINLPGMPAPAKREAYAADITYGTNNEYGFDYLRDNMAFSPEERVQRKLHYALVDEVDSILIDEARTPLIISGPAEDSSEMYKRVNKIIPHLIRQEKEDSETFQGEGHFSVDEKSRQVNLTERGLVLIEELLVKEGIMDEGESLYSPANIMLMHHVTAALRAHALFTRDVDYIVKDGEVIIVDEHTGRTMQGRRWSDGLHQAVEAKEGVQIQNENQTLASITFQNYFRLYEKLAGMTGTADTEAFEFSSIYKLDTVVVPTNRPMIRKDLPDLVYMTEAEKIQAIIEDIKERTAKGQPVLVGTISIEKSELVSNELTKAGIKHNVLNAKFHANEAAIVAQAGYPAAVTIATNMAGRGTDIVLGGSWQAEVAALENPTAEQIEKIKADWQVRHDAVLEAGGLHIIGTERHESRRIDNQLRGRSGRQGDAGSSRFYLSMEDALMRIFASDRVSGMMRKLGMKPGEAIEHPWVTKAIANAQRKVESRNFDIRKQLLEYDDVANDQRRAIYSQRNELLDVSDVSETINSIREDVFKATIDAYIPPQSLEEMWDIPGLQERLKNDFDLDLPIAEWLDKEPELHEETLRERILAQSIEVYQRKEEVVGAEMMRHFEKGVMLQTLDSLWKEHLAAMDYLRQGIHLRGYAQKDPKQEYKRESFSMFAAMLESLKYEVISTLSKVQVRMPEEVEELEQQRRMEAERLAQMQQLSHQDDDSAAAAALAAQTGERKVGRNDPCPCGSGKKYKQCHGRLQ

Row | SMILES | Percent Effect [1] [%] | Percent Effect [2] [%] | Percent Effect [3] [%] | Percent Effect [4] [%] | Percent Effect [5] [%] | Percent Effect [6] [%] | Percent Effect [7] [%] | Percent Effect [8] [%] | Percent Effect [9] [%] | Percent Effect [10] [%] | Percent Effect [11] [%]
1 | Cc1ccc(C(=O)NCCCNS(C)(=O)=O)cc1-n1cccc1 | -3.12 | 13.2 | 12.3 | -1.07 | 3.99 | 9.47 | 15.2 | 9.99 | 6.38 | 10.4 | -5.78
2 | CC(=O)N1CCCN(C(=O)c2csc(-c3ccc(C)cc3C)n2)CC1 | -4.67 | 18.9 | -3.68 | 14.8 | 7.15 | -7.58 | 5.39 | 30 | 5.94 | 23.2 | -6.02
3 | Cn1nc(C2CCCN(C(=O)CO)C2)cc1O (configuration not stated) | -4.16 | -6.76 | -113 | -1.22 | -3.75 | -0.232 | 1.4 | -6.44 | -6.45 | -9.09 | -2.64
4 | CNC(=O)C(C)(C)NC(=O)c1cc(OCC2CCC2)cc(C(=O)OC)c1 | -0.888 | 11 | 28.1 | -1.12 | 2.35 | 15.9 | 12.6 | 31.3 | 6.45 | 15 | -3.04
5 | CC(=O)N1CCC2(CC1)CC(Oc1ccccc1)CO2 (configuration not stated) | 1.79 | 2.74 | 2.24 | 9.38 | -4.17 | -1.2 | 19.6 | 1.3 | 6.25 | 8.64 | 3.27
6 | O=C(Cc1cccc(F)c1)NCCNCc1cccc(O)c1 | -1.42 | -5.2 | 13.5 | 6.95 | 0.749 | 3.56 | -0.169 | 3.07 | 8.74 | 12.2 | -4.75
7 | O=C(COCc1ccccc1)N1CCCC(n2cncn2)C1 (configuration not stated) | -4.9 | 16.2 | -5.92 | 0.0525 | 1.79 | -2.4 | 7.57 | 11.4 | 6.4 | 18.5 | -4.59
8 | CC(NC(=O)NCCCO)c1ccc2c(c1)OCCO2 (configuration not stated) | -1.5 | 16.2 | 0.694 | -1.77 | 1.76 | 3.51 | 14.2 | 2.1 | 4.95 | 28.1 | -6.78
9 | Cc1cccc2c1cnn2CCCNC(=O)CCCC(=O)O | -1.56 | 5.2 | 4.98 | 7.89 | 4.42 | -112 | 0 | 2.46 | 4.3 | 16.1 | -2.54
10 | CNC(=O)[C@@]12CCC3(CCN(C(C)=O)CC3)[C@@H]1CN(S(C)(=O)=O)C2 | -4.16 | 8.11 | -2.4 | -2.81 | -4.01 | 4.22 | -0.0858 | 1.1 | 5.38 | 6.17 | -3.18
11 | O=C(Nc1cnccn1)[C@H]1COC[C@H]2CN(C3CCCC3)C[C@H]21 | -0.257 | 2.7 | -0.6 | 0.701 | 4.88 | 2.92 | -0.0845 | -10.3 | 3.96 | -1.22 | -1.78
12 | CN(CCCc1cnn(C)c1)C(=O)C1COc2ccccc2C1 (configuration not stated) | 0.742 | 8.22 | 1.84 | -1.88 | -1.37 | 2.27 | 20.6 | 9.33 | 2.15 | 17.5 | -14.2
13 | Cc1cccc(-c2nc(C)nn2CC(=O)NC2CCCC2)c1 | -5.38 | 23.4 | -6.06 | 8.2 | 6.93 | 3.2 | 18.6 | 5.48 | 9.71 | 26.8 | -9.1
14 | O=C(CCc1nccs1)N1CCN(c2ccccc2F)CC1 | -4.98 | 7.59 | -1.29 | -1.48 | 8.4 | -6.46 | -2.05 | 5.18 | 2.46 | 8.86 | -2.22
15 | CCOC(=O)CCNC(=O)N1CCN(c2nc3ccccc3n2C)CC1 | -1.65 | 10.4 | 1.91 | 4.46 | -5.42 | -266 | 12.2 | -4.19 | 2.12 | 16.7 | -7.17
16 | Cc1cnn(CC2CCCN2Cc2cc(=O)n3cccc(C)c3n2)c1 (configuration not stated) | -6.14 | 8.11 | -3.73 | 28.3 | 6.75 | 35.5 | 17.8 | -6.92 | 14 | 25.9 | -5.16
17 | Cc1cc(C(=O)N[C@@H]2CCNC[C@H]2O)ccc1Cl | -1.58 | 5.41 | 1.58 | 10.1 | 6.56 | -1.91 | 11.4 | -9.87 | 6.88 | 4.88 | -2.88
18 | Fc1ccc(CN2CCO[C@H]3[C@H](OCCN4CCCC4)CC[C@@H]32)cc1 | 7.01 | 10.7 | 5.78 | 7.14 | -4.05 | -51.1 | 12.8 | -9.42 | 5.21 | 12.5 | -3.68
19 | Cc1occc1C(=O)N1CCC2(CCCN(CC3CCC3)C2=O)C1 (configuration not stated) | 0.601 | 1.39 | -1.7 | 8.02 | 2.62 | 11 | 13.3 | 13.6 | 6.32 | 10.3 | -2.8
20 | O=C(CCc1ccccc1)C1CCCN(C(=O)c2ncc(F)cc2F)C1 (configuration not stated) | -4.95 | 5.48 | 0.372 | -8.02 | -1.18 | 2.73 | 9.94 | 2.79 | 5.38 | 10 | -1.5
21 | O=C(Cc1ccc2c(c1)CCC2)NCCNc1ncccn1 | -2.76 | 21.1 | 0.848 | 1.21 | 2.89 | 3.96 | 18.4 | -17.3 | 6.4 | 30.9 | -10.6
22 | CCS(=O)(=O)N1CCC[C@]2(C(=O)N(C)C)CN(c3ccccn3)C[C@@H]2C1 | -6.08 | 5.33 | 2.98 | 0.0913 | 4.05 | -50 | 10.1 | -17 | 3.12 | 12.5 | -5.8
